In paper PMC4336329 (PLoS ONE, 2015):
The campaign covered roughly 310,000 compounds. About 14,000 (4.5%) showed an effect of 50% or more. The effect is printed as a negative number. Many of the other results were omitted from the sample, so strong results are more common in it than they were.

target: human ether-à-go-go-related gene (hERG) potassium channel (human, UniProt Q12809); experiment: primary screen, population patch clamp on CHO cells stably expressing hERG; higher = less effect of the substance
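Further: peak tail current of the secondary pulse compared with the same well before compound.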

Chain of human ether-à-go-go-related gene (hERG) potassium channel (Q12809 whole entry, looked up): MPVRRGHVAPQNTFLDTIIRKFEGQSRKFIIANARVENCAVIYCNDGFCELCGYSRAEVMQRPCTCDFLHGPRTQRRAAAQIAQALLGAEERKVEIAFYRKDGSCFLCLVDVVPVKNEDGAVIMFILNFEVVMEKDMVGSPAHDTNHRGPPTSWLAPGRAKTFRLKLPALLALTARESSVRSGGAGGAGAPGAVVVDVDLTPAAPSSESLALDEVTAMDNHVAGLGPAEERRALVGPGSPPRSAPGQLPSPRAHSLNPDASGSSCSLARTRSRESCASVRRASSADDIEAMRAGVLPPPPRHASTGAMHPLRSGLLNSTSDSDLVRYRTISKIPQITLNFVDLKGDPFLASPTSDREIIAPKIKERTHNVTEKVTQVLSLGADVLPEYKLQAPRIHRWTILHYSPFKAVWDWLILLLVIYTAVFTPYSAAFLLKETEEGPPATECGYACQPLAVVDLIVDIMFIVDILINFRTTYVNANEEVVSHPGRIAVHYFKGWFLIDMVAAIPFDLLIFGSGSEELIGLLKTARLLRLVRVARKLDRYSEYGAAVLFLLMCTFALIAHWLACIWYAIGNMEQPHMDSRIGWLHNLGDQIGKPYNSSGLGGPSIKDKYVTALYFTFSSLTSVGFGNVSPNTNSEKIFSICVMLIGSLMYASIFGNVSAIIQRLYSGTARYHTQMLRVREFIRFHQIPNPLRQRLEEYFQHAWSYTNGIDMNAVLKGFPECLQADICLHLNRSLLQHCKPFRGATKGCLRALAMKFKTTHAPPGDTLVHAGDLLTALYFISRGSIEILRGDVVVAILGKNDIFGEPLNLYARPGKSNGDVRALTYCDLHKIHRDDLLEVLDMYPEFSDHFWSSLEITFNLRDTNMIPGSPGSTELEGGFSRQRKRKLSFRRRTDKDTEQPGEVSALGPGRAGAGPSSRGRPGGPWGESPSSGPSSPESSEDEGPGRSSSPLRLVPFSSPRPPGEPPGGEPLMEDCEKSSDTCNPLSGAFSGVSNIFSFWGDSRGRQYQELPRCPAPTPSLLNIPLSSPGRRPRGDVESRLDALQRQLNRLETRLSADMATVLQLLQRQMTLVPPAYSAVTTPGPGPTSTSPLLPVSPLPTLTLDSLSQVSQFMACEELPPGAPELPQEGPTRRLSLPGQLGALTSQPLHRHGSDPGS

SMILES | hERG current change (%, negative = inhibition) at 10uM [%]
CCCCNCCCOc1ccc(C)cc1Br.O=C(O)C(=O)O | -35
c1ccc2nc3c(nc2c1)OCC1CCCCN31 (stereo not shown) | -14.2
COc1cccc(C(=O)C2CCCN(Cc3ccc4nonc4c3)C2)c1 (stereo not shown) | -48.5
CC(C)(C)c1ccc(C(=O)N2CCN(CCNC(=O)C(=O)NCc3ccc(Cl)cc3)CC2)cc1 | -41.1
O=C(c1ccc2nc(N3CCOCC3)sc2c1)N1CCC(Cc2ccccc2)CC1 | -63.2
Cc1ccc(CN2CC(C(=O)O)CC2=O)cc1 (stereo not shown) | 6.55
CCCS(=O)(=O)c1nc(S(=O)(=O)c2ccc(C)cc2)c(N2CCc3ccccc3C2)s1 | 5.34
Cc1c(Cl)cccc1-n1c(SCC(=O)N(C)Cc2ccccc2)nnc1-c1ccncc1 | -49.5
O=[N+]([O-])c1ccccc1/C=C/CN1CCCCC1CO (stereo not shown) | 5.49
O=C(c1ccc(C(F)(F)F)cc1)C1CCCN(C2CCSCC2)C1 (stereo not shown) | -71.2
CN1C(=O)Cc2cc(S(=O)(=O)N3CCN(c4cccc(Cl)c4)CC3)ccc21 | 15.3
CC(C)(C)n1nnnc1C(c1cccc(C#N)c1)N1CCN2CCCC2C1 (stereo not shown) | 4.48
O=C(N/N=C/c1cn[nH]c1-c1ccc(F)cc1)c1ccncc1 | 6.55
CCn1cc(C(=O)OCC(=O)OC2CC(C)CCC2C(C)C)c(=O)c2ccc(C)nc21 (stereo not shown) | -51.8
CCOC(=O)C1CCN(C(=O)c2cc(-c3ccncc3)nc3ccccc23)CC1 | -67.2
CC(=O)N1CCN(S(=O)(=O)c2cccc(C(=O)NCCC3=CCCCC3)c2)CC1 | -8.54
Cc1cccc(C(=O)NC(C)c2ccc(-n3ccnc3)cc2)c1C (stereo not shown) | -42.2
COc1ccc2ccccc2c1C1CC(=O)N2CN(C)CSC2=C1C#N (stereo not shown) | 12.7
O=C(NNC(=O)C1CCN(C(=O)Nc2ccccc2)CC1)c1ccc([N+](=O)[O-])cc1 | 2.62
CC1CCN(CCCNC(=O)c2ccc3c(Cl)c4c(nc3c2)CCCC4)CC1 | -40.9
Cc1nn(Cc2ccccc2Cl)c(C)c1NC(=O)Cn1nc([N+](=O)[O-])c(Cl)c1C | 7.21
Cc1ccc(C)c(C(=O)CCC(=O)Nc2cccnc2)c1 | 7.26

SMILES | hERG current change (%, negative = inhibition) at 10uM [%]
Cc1ccc(N=C2C(=O)Nc3ccccc32)cc1C | 7.9
CC/C(=N\NC(=O)c1c[nH]c2ccccc12)c1cccs1 | 10.9
COc1cc(C(=S)N2CCOCC2)ccc1OC(=O)c1cc(OC)c(OC)c(OC)c1 | 21.8
CCC(=O)c1ccc(OCC(=O)Nc2cc(S(=O)(=O)N3CCCCC3)ccc2N2CCN(CC)CC2)cc1 | -84.3
COc1ccc(CC(=O)N(C)Cc2cccc(OC)c2OC)cc1S(=O)(=O)N1CCOCC1 | -5.58
COc1ccc(Cc2nc3ccccc3n2CC(=O)N/N=C/c2ccc(O)cc2)cc1OC | 0.975
CCCCn1c(N)c(N(CCOC)C(=O)c2nn(CC)c(=O)c3ccccc23)c(=O)[nH]c1=O | 6.82
Nc1nc(NCc2ccccc2)n(-c2ccccc2)n1 | 14.9
O=C(Nc1ccnn1C1CCN(Cc2ccccc2)CC1)C1CCCC1 | -36.7
CCc1ccccc1OCC(=O)Nc1cc(S(=O)(=O)N(CC)CC)ccc1N1CCOCC1 | -7.83
COC(=O)c1ccc(C)c(NC(=O)C(CCSC)NC(=O)c2cc(OC)c(OC)c(OC)c2)c1 (stereo not shown) | 13.6
CC(=O)c1ccc(OCCCC(=O)N2CCN(S(=O)(=O)c3cc(C)ccc3C)CC2)cc1 | -37.1
COc1cc2ncc(C(=O)c3ccccc3)c(N3CCN(Cc4ccccc4)CC3)c2cc1OC | -12.9
CCN(CC)S(=O)(=O)c1ccc2c(c1)CC(C(=O)N1CCCC1)N2C(C)=O (stereo not shown) | 1.51
CCc1c(C)nc2ncnn2c1N1CCC(C(=O)Nc2ccc(C)cc2)CC1 | -55.9
CCN(Cc1ccccc1)S(=O)(=O)c1ccc(C(=O)N(CCCN(C)C)c2nc3cc4c(cc3s2)OCO4)cc1.Cl | -45.2
C=CCn1c(SCC(=O)Nc2cccc3ccccc23)nc(O)c(CC)c1=O | 3.7
O=C1N(Cc2cccc(Cl)c2)C[C@@H]2C[C@@H](c3cccn3-c3nccs3)N3CCC[C@@]123 | -68
Cc1ccc(N2CC(C(=O)Nc3ccccc3C(=O)NC3CCCCC3)CC2=O)cc1C (stereo not shown) | -17.9
O=C(NO)c1ccccc1C(F)(F)F | 15.4
O=C(COc1ccccc1)Nc1nnc(COc2ccccc2)s1 | 4.24
Cl.OC(COc1ccc(Br)cc1)CN1CCC(Cc2ccccc2)CC1 (stereo not shown) | -85.9

SMILES | hERG current change (%, negative = inhibition) at 10uM [%]
CCOc1cc(-c2nc3c(C)cccn3c2NCC2CCCO2)ccc1O.CNC.Cl (stereo not shown) | -43.9
CN(CC(=O)Nc1ccc(C#N)cc1)Cc1ccc(Cl)cc1 | -68.6
Cc1ccccc1Nc1nc(N)nc(CN2CCN(c3ccccn3)CC2)n1 | -66.6
Cc1ccc2cc(CN(CCc3ccccc3)C(=S)NCCCN(C)C)c(=O)[nH]c2c1 | -72
COc1ccc(NC(=O)C(CC(=O)O)Cc2ccc(Cl)cc2)cc1 (stereo not shown) | 11.9
Cc1ccc(OCCSc2nnc(-c3cccs3)n2C)cc1 | -37
Cc1nc2nc[nH]n2c(=O)c1CCOC(=O)c1ccccc1F | 20.7
CCn1nnnc1SCC(=O)N1c2ccccc2CCc2ccccc21 | 2.92
N#CCc1ccc(NC(=O)CSc2nnc(C3CC3)n2C2CC2)cc1 | 9.18
CN(C)S(=O)(=O)c1ccc(C(=O)Nc2nnc(-c3ccco3)o2)cc1 | 12.4
CCOc1ccc(C(=O)COC(=O)CC)cc1 | 4.46
OCCC1CN(Cc2cccc(-c3ccco3)c2)CCN1Cc1ccsc1 (stereo not shown) | -71.6
COc1cc(OC)cc(C(=O)Nc2cccc(-c3ccc(N4CCOCC4)nn3)c2)c1 | 14.5
Cc1ccsc1C(=O)N1CCCC(CCC(=O)NCc2ccccc2F)C1 (stereo not shown) | -7.46
COc1ccc(-c2cc(C(=O)N(C)Cc3cccc(OC)c3OC)c3ccccc3n2)cc1OC | -28.8
Cc1ccc(-c2noc(C3CCCN(C(=O)c4ccccc4)C3)n2)o1 (stereo not shown) | -13.1
COc1ccc(CN(C)C(=O)COC(=O)c2c(-c3ccccc3Cl)noc2C)cc1 | -15.1
Cc1noc(C)c1S(=O)(=O)N1CCCC(C(=O)Nc2ccc(Cl)cn2)C1 (stereo not shown) | -26
CCOc1ccccc1OCC(=O)Nc1cc(S(=O)(=O)N2CCCCC2)ccc1OC | -16
COCCN=C1NN=C(c2ccc(C)c([N+](=O)[O-])c2)CS1 | 11.7
COCCNC(=O)c1csc(Nc2cccc3ccccc23)n1 | -35.9
CCC(CC)C(=O)c1c[nH]c(C(=O)NCc2cccnc2)c1 | 18.6

SMILES | hERG current change (%, negative = inhibition) at 10uM [%]
O=C(CN(CC1CCCO1)C(=O)CNS(=O)(=O)c1ccc(Cl)cc1)NCCc1ccccc1 (stereo not shown) | -20.8
N=c1c(C(=O)NC2CCCC2)cc2c(=O)n3ccccc3nc2n1C1CCCCC1 | -79
COc1ccc([C@H]2CC(=O)C=C(c3ccc(Cl)cc3C)C2)cc1 | 4.03
CC(C(=O)NCCCc1ccccc1)n1cccc1C(=O)c1ccccc1 (stereo not shown) | -5.48
C/C(=N/NC(N)=S)c1ccccc1[N+](=O)[O-] | 7.13
CCOc1ccc(S(=O)(=O)N(CC)CC)cc1NC(=O)c1ccc(N2CCCC2=O)cc1 | 18.2
CC(C)n1cc(CN2CCC(n3nccc3NC(=O)C3CCCC3)CC2)cn1 | -1.92
COc1ccc(/C=N/n2cnc3c([nH]c4ccc(F)cc43)c2=O)cc1CSc1ccccn1 | 20.6
CCN(CC)CCNc1ncnc2c1sc1nc(N3CCCC3)c3c(c12)CC(C)(C)OC3 | -65.5
CCOc1ccccc1NC(=O)C(Sc1nnc2ccccn12)c1ccccc1 (stereo not shown) | -12.5
CC1CC(C)CN(C(=O)c2ccc3ccccc3c2)C1 (stereo not shown) | -19.2
COC(=O)CCCNC(=O)c1ccc(OC2CCN(CCc3ccccc3)CC2)cc1 | -47.7
CCOC(=O)C1(Cc2ccc(OC)cc2)CCN(C(=O)C2=CCCC2)CC1 | -33.8
Oc1ccccc1C1NN=C(c2ccccc2)S1 (stereo not shown) | -15
O=C(CN1CCN(Cc2ccccc2)CC1)Nc1ccc([N+](=O)[O-])cc1C(=O)Nc1ccccc1F | -77.5
Cc1ccccc1CC1(CO)CCCN(C(=O)c2cc(-c3ccccc3)no2)C1 (stereo not shown) | 2.91
COc1ccc(C(C)(C)C)cc1NC(=O)c1cc(S(=O)(=O)N(C)C)ccc1N1CCCC1 | -60
Cc1cccc(C(=O)Oc2cc(C)[nH]c(=O)c2[N+](=O)[O-])c1 | 16.7
CSc1ncc(/C=C2/C(=O)NC(=O)N(C)C2=O)cn1 | 18.8
O=C(CSc1n[nH]c(-c2ccccn2)n1)Nc1ccccc1F | -1.74
COc1ccc(C)cc1Nc1n[n+](-c2ccccc2)c(-c2ccc(NC(C)=O)cc2)s1.[Cl-] | 12.8
COCCn1c(=S)[nH]c2cc(C(=O)N(CCO)Cc3ccccc3)ccc2c1=O | 4.32
